Reference: PubChem BioAssay AID1159580 (chemical genetic matrix, 2015)
Values joined by “and” are separate entries in the source; they are usually repeats but may differ in a detail not shown here. Equal values may be shown once. About 2,000 (36%) of roughly 5,500 compounds were called active. About 18% were inconclusive and are not listed. Rule as the data show it: active = normalized growth mostly below about 0.91 (no sharp cut-off); inconclusive = no clear call, values can overlap the other calls; inactive = mostly above about 0.92. The list shows a part of the results.

Test: chemical genetic growth profiling, strain panel (AID 1159580);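 also: tested at 20 µM; growth read once vehicle control cultures reached saturation at 30 °C; 1 = growth at the plate median or of vehicle wells; lower values mean less growth of the strain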
Settings: S. cerevisiae deletion strains, growth OD

## CC(C)=CCc1c2c(c3occ(-c4ccc(O)cc4)c(=O)c3c1O)C=CC(C)(C)O2
Locus YAL013W, strain DEP1, stronger effect = lower value
  normalized growth: 0.718 (active)
Locus YAL021C, strain ccr4, stronger effect = lower value
  normalized growth: 0.962 (inactive)
Locus YAL026C, strain drs2, stronger effect = lower value
  normalized growth: 0.911 (inactive)
Locus YAL030W, strain snc1, stronger effect = lower value
  normalized growth: 0.876 (active)
Locus YBL061C, strain skt5, stronger effect = lower value
  normalized growth: 0.739 (active)
Locus YBR009C, strain hhf1, stronger effect = lower value
  normalized growth: 0.882 (active)
Locus YBR021W, strain FUR4, stronger effect = lower value
  normalized growth: 0.913 (inactive)
Locus YBR023C, strain chs3, stronger effect = lower value
  normalized growth: 0.747 (active)
Locus YBR171W, strain sec66, stronger effect = lower value
  normalized growth: 1.01 (inactive)
Locus YBR229C, strain ROT2, stronger effect = lower value
  normalized growth: 0.929 (inactive)
Locus YBR231C, strain swc5, stronger effect = lower value
  normalized growth: 0.751 (active)
Locus YBR279W, strain paf1, stronger effect = lower value
  normalized growth: 0.796 (active)
Locus YCL011C, strain gbp2, stronger effect = lower value
  normalized growth: 0.881 (active)
Locus YCL016C, strain dcc1, stronger effect = lower value
  normalized growth: 0.869 (active)
Locus YCL029C, strain bik1, stronger effect = lower value
  normalized growth: 0.926 (inactive)
Locus YCL061C, strain MRC1, stronger effect = lower value
  normalized growth: 0.947 (inactive)
Locus YCL069W, strain vba3, stronger effect = lower value
  normalized growth: 0.987 (inactive)
Locus YCR088W, strain abp1, stronger effect = lower value
  normalized growth: 1.01 (inactive)
Locus YDL005C, strain med2, stronger effect = lower value
  normalized growth: 0.995 (inactive)
Locus YDL035C, strain GPR1, stronger effect = lower value
  normalized growth: 0.72 (active)
Locus YDL040C, strain nat1, stronger effect = lower value
  normalized growth: 0.991 (inactive)
Locus YDL074C, strain BRE1, stronger effect = lower value
  normalized growth: 0.727 (active)
Locus YDL101C, strain DUN1, stronger effect = lower value
  normalized growth: 0.903 (inactive)
Locus YDL134C, strain PPH21, stronger effect = lower value
  normalized growth: 0.736 (active)
Locus YDL185W, strain tfp1, stronger effect = lower value
  normalized growth: 0.995 (inactive)
Locus YDL192W, strain arf1, stronger effect = lower value
  normalized growth: 0.859 (active)
Locus YDR001C, strain nth1, stronger effect = lower value
  normalized growth: 1.01 (inactive)
Locus YDR069C, strain doa4, stronger effect = lower value
  normalized growth: 0.711 (active)
Locus YDR101C, strain arx1, stronger effect = lower value
  normalized growth: 0.953 (inactive)
Locus YDR137W, strain rgp1, stronger effect = lower value
  normalized growth: 1.01 (inactive)
Locus YDR159W, strain sac3, stronger effect = lower value
  normalized growth: 1.07 (inactive)
Locus YDR162C, strain NBP2, stronger effect = lower value
  normalized growth: 0.664 (active)
Locus YDR195W, strain ref2
  normalized growth: 1.14 (inactive)
Locus YDR297W, strain sur2, stronger effect = lower value
  normalized growth: 0.828 (active)
Locus YDR318W, strain mcm21, stronger effect = lower value
  normalized growth: 0.911 (active)
Locus YDR334W, strain swr1, stronger effect = lower value
  normalized growth: 0.92 (inactive)
Locus YDR335W, strain msn5, stronger effect = lower value
  normalized growth: 0.981 (inactive)
Locus YDR388W, stronger effect = lower value
  normalized growth: 0.917 (active)
Locus YDR392W, strain spt3, stronger effect = lower value
  normalized growth: 0.78 (inactive)
Locus YDR502C, strain sam2, stronger effect = lower value
  normalized growth: 0.938 (inactive)
Locus YEL003W, strain gim4, stronger effect = lower value
  normalized growth: 0.94 (inactive)
Locus YEL037C, strain rad23, stronger effect = lower value
  normalized growth: 0.958 (inactive)
Locus YEL061C, strain CIN8 (second series), stronger effect = lower value
  normalized growth: 1.01 (inactive)
Locus YEL061C, strain CIN8, stronger effect = lower value
  normalized growth: 0.869 (active)
Locus YER015W, strain faa2, stronger effect = lower value
  normalized growth: 0.653 (active)
Locus YER016W, strain bim1, stronger effect = lower value
  normalized growth: 0.963 (inactive)
Locus YER110C, stronger effect = lower value
  normalized growth: 0.989 (inactive)
Locus YER111C, strain swi4, stronger effect = lower value
  normalized growth: 0.969 (inactive)
Locus YER155C, strain BEM2 (second series), stronger effect = lower value
  normalized growth: 0.956 (inactive)
Locus YER155C, strain BEM2, stronger effect = lower value
  normalized growth: 0.98 (inactive)
Locus YER167W, strain BCK2, stronger effect = lower value
  normalized growth: 0.896 (active)
Locus YFR010W, strain ubp6, stronger effect = lower value
  normalized growth: 0.895 (active)
Locus YGL078C, strain dbp3, stronger effect = lower value
  normalized growth: 1 (inactive)
Locus YGL086W, strain mad1, stronger effect = lower value
  normalized growth: 0.861 (active)
Locus YGL167C, strain pmr1, stronger effect = lower value
  normalized growth: 0.976 (inactive)
Locus YGL173C, strain kem1, stronger effect = lower value
  normalized growth: 0.666 (active)
Locus YGL227W, strain vid30, stronger effect = lower value
  normalized growth: 1.01 (inactive)
Locus YGL240W, strain doc1, stronger effect = lower value
  normalized growth: 1.02 (inactive)
Locus YGL248W, strain PDE1, stronger effect = lower value
  normalized growth: 0.705 (active)
Locus YGL253W, strain hxk2, stronger effect = lower value
  normalized growth: 0.87 (active)
Locus YGR135W, strain pre9, stronger effect = lower value
  normalized growth: 0.955 (inactive)
Locus YGR252W, strain gcn5, stronger effect = lower value
  normalized growth: 1.03 (inactive)
Locus YHR013C, strain ard1, stronger effect = lower value
  normalized growth: 0.755 (active)
Locus YHR027C, strain rpn1, stronger effect = lower value
  normalized growth: 0.614 (active)
Locus YHR030C, strain SLT2, stronger effect = lower value
  normalized growth: 0.886 (active) and 0.97 (inactive)
Locus YHR079C, strain IRE1 (second series), stronger effect = lower value
  normalized growth: 1 (inactive)
Locus YHR079C, strain IRE1, stronger effect = lower value
  normalized growth: 0.992 (inactive)
Locus YHR094C, strain hxt1, stronger effect = lower value
  normalized growth: 1.01 (inactive)
Locus YHR129C, strain ARP1, stronger effect = lower value
  normalized growth: 0.769 (active)
Locus YHR142W, strain chs7, stronger effect = lower value
  normalized growth: 0.838 (active)
Locus YHR200W, strain rpn10, stronger effect = lower value
  normalized growth: 0.893 (active)
Locus YIL066C, strain RNR3, stronger effect = lower value
  normalized growth: 0.663 (active)
Locus YIL073C, strain SPO22, stronger effect = lower value
  normalized growth: 0.537 (active)
Locus YIL125W, strain kgd1, stronger effect = lower value
  normalized growth: 0.982 (inactive)
Locus YIR030C, strain dcg1, stronger effect = lower value
  normalized growth: 0.995 (inactive)
Locus YJL092W, strain hpr5, stronger effect = lower value
  normalized growth: 0.977 (inactive)
Locus YJL095W, strain BCK1 (second series), stronger effect = lower value
  normalized growth: 0.834 (active)
Locus YJL095W, strain BCK1, stronger effect = lower value
  normalized growth: 0.719 (active) and 0.977 (inactive)
Locus YJL115W, strain asf1, stronger effect = lower value
  normalized growth: 1.01 (inactive)
Locus YJL129C, strain trk1, stronger effect = lower value
  normalized growth: 1.02 (inactive)
Locus YJL134W, strain LCB3, stronger effect = lower value
  normalized growth: 0.944 (inactive)
Locus YJL154C, strain vps35, stronger effect = lower value
  normalized growth: 1.01 (inactive)
Locus YJL164C, strain tpk1, stronger effect = lower value
  normalized growth: 0.77 (active)
Locus YJL166W, strain qcr8, stronger effect = lower value
  normalized growth: 0.811 (active)
Locus YJL168C, strain set2, stronger effect = lower value
  normalized growth: 0.996 (inactive)
Locus YJL187C, strain SWE1 (second series), stronger effect = lower value
  normalized growth: 0.77 (active)
Locus YJL187C, strain SWE1, stronger effect = lower value
  normalized growth: 0.803 (active)
